Measurements published in publication PMC5700166.

Key:
Test in all cases: protein-binding microarray (PBM); PBM: ~300 nM protein, 6 mM HEPES pH 7.8, 80 mM KCl, 0.5 mM EDTA, 0.5 mM EGTA, 6% glycerol, 35 ng/ul poly-dIdC, 1% milk, 1 h, room temperature; Ap Aiptasia and Nv Nematostella (sea anemones) / Co Capsaspora / Aq Amphimedon (sponge) / Dm Drosophila / Hu human; RHD is the Rel homology domain; high values mean tight binding
Settings in all cases: dsDNA, one strand shown
[1] = target: T1, GST-Ap-NF-kB RHD (Exaiptasia pallida (Aiptasia), UniProt A0A913YAJ5 2-422)
T1 sequence: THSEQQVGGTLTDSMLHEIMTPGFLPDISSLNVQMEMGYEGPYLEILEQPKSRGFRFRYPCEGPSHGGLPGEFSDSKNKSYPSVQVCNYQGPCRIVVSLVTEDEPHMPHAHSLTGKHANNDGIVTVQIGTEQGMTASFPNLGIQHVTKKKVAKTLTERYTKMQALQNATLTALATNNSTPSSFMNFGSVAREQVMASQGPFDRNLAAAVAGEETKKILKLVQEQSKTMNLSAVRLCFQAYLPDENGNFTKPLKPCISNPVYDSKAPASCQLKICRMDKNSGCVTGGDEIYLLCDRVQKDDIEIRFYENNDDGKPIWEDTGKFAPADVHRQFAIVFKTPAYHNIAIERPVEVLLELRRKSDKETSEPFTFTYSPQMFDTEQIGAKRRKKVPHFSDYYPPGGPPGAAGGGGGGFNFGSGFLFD

[2] = target: T2, GST-Nv-NF-kB (Cys allele) (Nematostella vectensis, UniProt E5G601 2-411)
T2 sequence: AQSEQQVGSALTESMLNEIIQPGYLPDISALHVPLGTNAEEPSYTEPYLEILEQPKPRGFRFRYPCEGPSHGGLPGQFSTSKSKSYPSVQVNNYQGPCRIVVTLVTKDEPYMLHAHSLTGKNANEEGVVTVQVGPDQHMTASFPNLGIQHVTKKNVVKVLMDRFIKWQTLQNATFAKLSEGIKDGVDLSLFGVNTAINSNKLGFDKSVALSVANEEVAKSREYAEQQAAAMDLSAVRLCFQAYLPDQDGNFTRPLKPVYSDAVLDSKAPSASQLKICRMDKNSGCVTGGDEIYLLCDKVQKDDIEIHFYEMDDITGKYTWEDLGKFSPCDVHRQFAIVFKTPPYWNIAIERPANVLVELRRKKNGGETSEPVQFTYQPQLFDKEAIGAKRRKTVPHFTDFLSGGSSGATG

[3] = target: T3, GST-Dm-Relish (Drosophila melanogaster, UniProt Q94527 99-473)
T3 sequence: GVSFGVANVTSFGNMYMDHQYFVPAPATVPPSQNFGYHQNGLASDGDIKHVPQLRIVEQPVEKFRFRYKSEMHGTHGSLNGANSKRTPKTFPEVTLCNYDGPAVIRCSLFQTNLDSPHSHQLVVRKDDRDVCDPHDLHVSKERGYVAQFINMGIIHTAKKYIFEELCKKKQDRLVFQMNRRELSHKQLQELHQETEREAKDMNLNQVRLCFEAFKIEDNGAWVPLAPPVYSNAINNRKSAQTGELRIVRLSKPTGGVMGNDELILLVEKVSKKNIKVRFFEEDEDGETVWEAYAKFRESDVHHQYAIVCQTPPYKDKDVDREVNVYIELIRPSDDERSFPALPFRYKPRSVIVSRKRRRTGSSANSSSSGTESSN

[4] = target: T4, GST-Aq-NF-kB (Amphimedon queenslandica, UniProt A9Y5G7 2-389)
T4 sequence: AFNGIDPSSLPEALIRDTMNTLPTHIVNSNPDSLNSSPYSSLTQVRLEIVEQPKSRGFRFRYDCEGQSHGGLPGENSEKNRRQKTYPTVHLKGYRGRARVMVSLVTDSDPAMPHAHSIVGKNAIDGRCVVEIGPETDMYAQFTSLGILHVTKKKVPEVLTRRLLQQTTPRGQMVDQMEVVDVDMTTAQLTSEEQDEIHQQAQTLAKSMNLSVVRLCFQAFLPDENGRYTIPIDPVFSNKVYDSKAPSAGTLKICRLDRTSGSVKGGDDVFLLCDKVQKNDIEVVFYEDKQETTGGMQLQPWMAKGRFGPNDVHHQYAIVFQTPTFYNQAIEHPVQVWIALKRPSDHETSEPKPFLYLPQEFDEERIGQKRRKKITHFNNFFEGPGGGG

[5] = target: T5, GST-Co-NF-kB (Capsaspora owczarzaki, UniProt F1ARL5 200-546)
T5 sequence: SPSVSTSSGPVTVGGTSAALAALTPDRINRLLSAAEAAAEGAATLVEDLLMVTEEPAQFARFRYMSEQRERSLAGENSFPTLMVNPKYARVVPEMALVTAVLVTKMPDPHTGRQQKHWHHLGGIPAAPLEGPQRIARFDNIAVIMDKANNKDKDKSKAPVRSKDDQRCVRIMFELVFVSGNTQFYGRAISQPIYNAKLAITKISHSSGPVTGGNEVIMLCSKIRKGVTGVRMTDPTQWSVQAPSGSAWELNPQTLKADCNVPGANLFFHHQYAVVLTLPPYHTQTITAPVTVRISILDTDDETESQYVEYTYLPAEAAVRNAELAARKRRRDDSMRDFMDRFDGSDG

| Sequence | binding signal [1] | binding signal [2] | binding signal [3] | binding signal [4] | binding signal [5] |
| --- | --- | --- | --- | --- | --- |
| CCGATTAACATCAGGAGTTTACCTGATGTTAATCGGGTCTTGATTCGCTTGACGCTGCTG | 1.12 z-score | 1.18 z-score | 3.24 z-score | 2.87 z-score |  |
| CCGATTAACATCAGGAAATGCCCTGATGTTAATCGGGTCTTGATTCGCTTGACGCTGCTG | 1.98 z-score | 3.05 z-score | 1.68 z-score | 5.41 z-score |  |
| CCGATTAACATCAAAAAAATACCTGATGTTAATCGGGTCTTGATTCGCTTGACGCTGCTG | 1.95 z-score | 2.83 z-score | 5.83 z-score | 3.53 z-score |  |
| CCGATTAACATCACCTTCCCCCCTGATGTTAATCGGGTCTTGATTCGCTTGACGCTGCTG | 4.15 z-score | 4.07 z-score | 3.79 z-score | 4.32 z-score | 7.1 z-score |
| CCGATTAACATCAGGGACAACCCTGATGTTAATCGGGTCTTGATTCGCTTGACGCTGCTG | 3.42 z-score | 4.16 z-score | 3.09 z-score | 5.59 z-score | 1.06 z-score |
| CCGATTAACATCAGGGATTTTGATGATGTTAATCGGGTCTTGATTCGCTTGACGCTGCTG | 3.17 z-score | 2.95 z-score | 4.91 z-score | 2.87 z-score |  |
| CCGATTAACATCAAGGGCATTCCTGATGTTAATCGGGTCTTGATTCGCTTGACGCTGCTG | 1.84 z-score | 1 z-score | 2.4 z-score | 3.02 z-score |  |
| CCGATTAACATCAGGGACAGCCCTGATGTTAATCGGGTCTTGATTCGCTTGACGCTGCTG | 3.43 z-score | 4.69 z-score | 2.23 z-score | 6.35 z-score |  |
| CCGATTAACATCAGGGATTCTCATGATGTTAATCGGGTCTTGATTCGCTTGACGCTGCTG | 2.96 z-score | 1.8 z-score | 2.59 z-score | 2.67 z-score |  |
| CCGATTAACATCAGGGGAAGGAATGATGTTAATCGGGTCTTGATTCGCTTGACGCTGCTG | 3.87 z-score | 5.34 z-score | 3.59 z-score | 4.05 z-score | 6.35 z-score |
| CCGATTAACATCAAAGTGTCCCCTGATGTTAATCGGGTCTTGATTCGCTTGACGCTGCTG | 5.38 z-score | 4.57 z-score | 1.98 z-score | 4.15 z-score | 5.15 z-score |
| CCGATTAACATCAGGAATCACCCTGATGTTAATCGGGTCTTGATTCGCTTGACGCTGCTG | 2.46 z-score | 2.05 z-score | 7.17 z-score | 4.82 z-score |  |
| CCGATTAACATCAGGGGGGGTGATGATGTTAATCGGGTCTTGATTCGCTTGACGCTGCTG | 3.51 z-score | 4.08 z-score | 4.26 z-score | 4.36 z-score | 4.48 z-score |
| CCGATTAACATCAGGGAACTTTATGATGTTAATCGGGTCTTGATTCGCTTGACGCTGCTG | 4.27 z-score | 4.23 z-score | 4.83 z-score | 5.17 z-score | 2.81 z-score |
| CCGATTAACATCAGGGATCCCCATGATGTTAATCGGGTCTTGATTCGCTTGACGCTGCTG | 7.26 z-score | 4.8 z-score | 9.65 z-score | 4.64 z-score | 3.74 z-score |
| CCGATTAACATCAAGGGGGTGACTGATGTTAATCGGGTCTTGATTCGCTTGACGCTGCTG | 4.68 z-score | 3.59 z-score | 2.43 z-score | 4.26 z-score | 3.04 z-score |
| CCGATTAACATCAGGCATTTCCCTGATGTTAATCGGGTCTTGATTCGCTTGACGCTGCTG | 3 z-score | 5.12 z-score | 1.97 z-score | 6.69 z-score | 1.77 z-score |
| CCGATTAACATCAGGAATTCACCTGATGTTAATCGGGTCTTGATTCGCTTGACGCTGCTG | 1.52 z-score | 3.06 z-score | 6.05 z-score | 4.83 z-score |  |
| CCGATTAACATCAAGGACTTCCCTGATGTTAATCGGGTCTTGATTCGCTTGACGCTGCTG | 2.9 z-score | 3.39 z-score | 6.91 z-score | 5 z-score |  |
| CCGATTAACATCAAGGGTTTTCCTGATGTTAATCGGGTCTTGATTCGCTTGACGCTGCTG | 3.57 z-score | 3.39 z-score | 4.7 z-score | 5.2 z-score |  |
| CCGATTAACATCAGGAGGCCCCCTGATGTTAATCGGGTCTTGATTCGCTTGACGCTGCTG | 4.97 z-score | 2.51 z-score | 2.71 z-score | 5.1 z-score |  |
| CCGATTAACATCACCCCAGCCCCTGATGTTAATCGGGTCTTGATTCGCTTGACGCTGCTG | 3.28 z-score | 1.93 z-score | 2.39 z-score | 2.91 z-score | 2.88 z-score |
| CCGATTAACATCAGGGGCTGTACTGATGTTAATCGGGTCTTGATTCGCTTGACGCTGCTG | 2.83 z-score | 3.09 z-score | 3.56 z-score | 4.35 z-score |  |
| CCGATTAACATCAGGATATACCCTGATGTTAATCGGGTCTTGATTCGCTTGACGCTGCTG | 2.02 z-score | 2.26 z-score | 2.67 z-score | 4.83 z-score |  |
| CCGATTAACATCAGGAAAAACCCTGATGTTAATCGGGTCTTGATTCGCTTGACGCTGCTG | 4.35 z-score | 5.86 z-score | 6.52 z-score | 7.68 z-score |  |
| CCGATTAACATCAAACAAACCCCTGATGTTAATCGGGTCTTGATTCGCTTGACGCTGCTG | 4.35 z-score | 3.42 z-score | 3.06 z-score | 3.95 z-score | 1.74 z-score |
| CCGATTAACATCACAAAACTCCCTGATGTTAATCGGGTCTTGATTCGCTTGACGCTGCTG | 4.94 z-score | 6.58 z-score | 5.41 z-score | 6.32 z-score | 2.13 z-score |
| CCGATTAACATCAAAACAATCCCTGATGTTAATCGGGTCTTGATTCGCTTGACGCTGCTG | 2.49 z-score | 3.19 z-score | 2.25 z-score | 4.66 z-score | 1.41 z-score |
